Bioassay records deposited in PubChem by National Center for Advancing Translational Sciences (NCATS).
Rows were chosen to be rich in hits. Some 1% of all compounds tested hit in one or more screens of this group.
gsp ag: qHTS for Agonist of gsp, the Etiologic Mutation Responsible for Fibrous Dysplasia/McCune-Albright Syndrome: qHTS. gsp mutant cells, cAMP HTRF, 30 min. Potency, µM (doses to about 76.9 µM), without a hit: at the highest dose activation (cAMP increase), actives largely listed as activators. hit rate 0.13% among 340,000; active = well fitted activation curve with a large enough effect; inconclusive = small, poorly fitted or top-dose-only effect, or another doubt; inactive = no such curve, though single readings can be large or run the other way; cell line not stated here;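 also: phosphodiesterase inhibitor Ro 20-1724 added with compounds to block cAMP breakdown; potency is read from the fitted curve at half-maximal effect; nearly all actives have a fitted effect of over 60% in size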
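Cells in DMEM/10% FBS with G418 were pretreated with compounds in DMSO plus […] (300 uM stock) for 30 min at 37C. cAMP was measured by HTRF (cAMP-d2 plus anti-cAMP antibody-K) after 30 min at room temperature.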
miR-21 reporter: qHTS Assay for Modulators of miRNAs and/orActivators of miR-21; 340,000 tested, under 10 active; AID 2288, 2010; HeLa miR-21 FLuc reporter, luciferase, 48 h; Potency, µM (doses to about 38.3 µM), inactives show at the top dose activity change, positive = activation, usual class: activators;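 also: % of control where 0% means no effect; miR-21 action dims this reporter so a rising signal means less miR-21 action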
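HeLa cells stably expressing CMV-driven firefly luciferase with a downstream miR-21 binding sequence, endogenously expressing miR-21, were treated with titrations (up to about 40uM final) for 48 hours at 37 degree Celsius. Luciferase luminescence was read after lysis.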
RXFP1 antag: qHTS Assay for Antagonists of the Relaxin Receptor RXFP1. Relaxin receptor 1 (Homo sapiens), Q9HBX9. hit rate 0.59% among 350,000. activity change, negative = inhibition, % at 57.5 µM. HEK293-RXFP1, relaxin-stimulated cAMP HTRF, 30 min; stronger effect = lower value. AID 1259400, 2018;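 active = activity change of -60% or lower, but not beyond a set lower limit; inconclusive = change between -60% and -40%, or beyond the set limit; inactive = change above -40%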; also: % is scaled to controls: 0 for no effect and ±100 for the full control effect
Target sequence (Q9HBX9 whole entry, looked up): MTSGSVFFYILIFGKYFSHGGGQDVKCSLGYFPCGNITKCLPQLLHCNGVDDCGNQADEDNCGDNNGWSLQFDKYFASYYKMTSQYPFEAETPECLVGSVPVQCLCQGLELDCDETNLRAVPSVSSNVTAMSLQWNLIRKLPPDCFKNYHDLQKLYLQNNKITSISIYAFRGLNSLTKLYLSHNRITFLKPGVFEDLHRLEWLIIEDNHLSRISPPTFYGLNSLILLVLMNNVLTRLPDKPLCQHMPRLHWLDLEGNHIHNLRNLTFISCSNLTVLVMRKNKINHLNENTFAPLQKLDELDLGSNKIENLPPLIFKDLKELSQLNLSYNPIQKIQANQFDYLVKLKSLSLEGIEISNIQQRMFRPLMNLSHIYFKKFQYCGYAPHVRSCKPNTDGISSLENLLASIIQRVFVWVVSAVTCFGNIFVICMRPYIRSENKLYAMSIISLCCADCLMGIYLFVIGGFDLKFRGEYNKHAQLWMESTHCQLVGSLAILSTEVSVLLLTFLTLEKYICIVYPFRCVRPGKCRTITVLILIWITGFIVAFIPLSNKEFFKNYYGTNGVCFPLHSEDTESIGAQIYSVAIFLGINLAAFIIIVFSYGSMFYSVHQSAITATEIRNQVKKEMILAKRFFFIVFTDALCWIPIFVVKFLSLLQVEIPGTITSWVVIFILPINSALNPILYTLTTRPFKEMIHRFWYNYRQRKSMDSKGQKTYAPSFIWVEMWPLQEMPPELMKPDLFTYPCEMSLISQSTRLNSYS
RXFP1 agonist: qHTS Assay for Agonists of the Relaxin Receptor RXFP1; HEK293T-RXFP1 cAMP TR-FRET, 30 min; response scale: percent of porcine relaxin response, buffer zero; AID 2676, 2010; Relaxin receptor 1 (Homo sapiens), Q9HBX9; hit rate 0.3% among 370,000; Potency, µM (highest dose often 57.5 µM), without a hit: at the highest dose activation, most hits filed as activators; also: potency is read from the fitted curve at half-maximal effect; % is scaled to controls: 0 for no effect and ±100 for the full control effect; nearly all actives have a fitted effect of over 60% in size
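HEK293 cells stably expressing RXFP1, treated 30 min at 37C with compounds plus PDE4 inhibitor Ro 20174; cAMP measured by HTRF TR-FRET. Normalized to buffer and 29 nM porcine relaxin; EC50 by Hill fit.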
gsp antag: qHTS for Antagonists of gsp, the Etiologic Mutation Responsible for Fibrous Dysplasia/McCune-Albright Syndrome: qHTS; gsp-mutant cells, cAMP HTRF, 30 min; Potency, µM (series often up to 76.9 µM), without a hit: top-dose activity change, negative = inhibition, actives largely listed as inhibitors; hit rate 0.4% among 340,000; AID 624288, 2012; calls by dose curve; cell line not stated here;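 also: intracellular cAMP measured with PDE inhibitor Ro 20-1724 present during compound exposure; potency is read from the fitted curve at half-maximal effect; % is scaled to controls: 0 for no effect and ±100 for the full control effect; nearly all actives have a fitted effect of over 65% in size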
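G418-selected cells were plated in DMEM/10% FBS for 16-24 h at 37C, then treated with compounds plus the PDE inhibitor […] (300 uM solution added) for 30 min at 37C. Intracellular cAMP was measured by HTRF after 30 min lysis at room temperature.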
KinaseGlo FLuc: Counterscreen for Luciferase (Kinase-Glo TM) Inhibition; Kinase-Glo luciferase, ATP luminescence, 8 min; Potency, µM (series often up to 38.3 µM), without a hit: at the highest dose activity change, negative = inhibition, usual class: inhibitors; hit rate 0.28% among 200,000; also: potency is read from the fitted curve at half-maximal effect; % is scaled to controls: 0 for no effect and ±100 for the full control effect; nearly all actives have a fitted effect of over 60% in size
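Substrate mix (final 50 mM imidazole pH 7.2, 50 mM KCl, 7 mM MgCl2, 10 uM ATP, 0.01% Tween 20, 0.05% BSA) plus pin-tool compound, then Kinase-Glo detection mix; 8 min ambient, luminescence read.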
The depositor's hits bear a star; u = inconclusive; x = not tested or not shown; [ ] = dose if it differs, or a comment. Unless noted, calls follow the shape of the dose curve; as a rule, active = well fitted curve in the direction sought with a large enough effect; inconclusive = small, poorly fitted or top-dose-only effect, or another doubt; inactive = no such curve, though single readings can be large; an effect the other way counts as inactive or inconclusive.

SMILES | gsp ag | miR-21 reporter | RXFP1 antag | RXFP1 agonist | gsp antag | KinaseGlo FLuc
CC(NC(=O)c1cc(COc2ccc3ncccc3c2)on1)c1ccc(F)cc1 (stereo not drawn) | -6% | 23% | -12 | 0% | 28µM* | x
CCOC(=O)c1cc(C)n(CC2CCC(C(=O)Nc3ccc(OC)cc3)CC2)c1C (stereo not drawn) | x | 11% | -1 | 4% | x | x
CC(C)NC(=O)c1sc2ncccc2c1-n1cccc1 | x | -16% | -15 | 4% | x | x
Cc1nc2scc(C)n2c(=O)c1S(=O)(=O)N1CCN(c2ccccn2)CC1 | 43%[15.4 µM] | -4% | 18 | 25µM* | 18% | x
COc1ccc(C(=O)Nc2nc3ccccc3[nH]2)cc1 | 6% | u | -78* | 0% | -16% | x
CC(NCc1ccc(OCc2ccc(Cl)cc2)cc1)C(O)c1ccccc1 (stereo not drawn) | -3%[15.4 µM] | u | -100* | 2% | 5% | -1%
CCOC(=O)c1ccccc1NS(=O)(=O)c1ccc(N2CCCCS2(=O)=O)cc1 | x | 8% | 0 | 2% | x | x
COC(=O)c1sc(NC(=O)c2c(OC)cccc2OC)c(C#N)c1C | 28µM* | -1% | 0 | u | 46% | -3%
O=C(Nc1cccc(S(=O)(=O)N2CCCCC2)c1)c1ccc(Cl)nc1 | -17% | x | -10 | x | 50µM* | x
CN=c1scc(-c2cccs2)n1/N=C/c1ccc(O)c(O)c1O | -11% | -3% | -63* | 0% | -21% | -26%
CC1CCC(NC(=O)C2(C)Cc3ccccc3C(=O)N2Cc2ccccc2Cl)CC1 (stereo not drawn) | x | -1% | -7 | 13% | x | x
CCOc1cc(/C=C(\C#N)C(=O)Nc2cccc(C(=O)O)c2)cc(Br)c1OC(=O)c1ccc(OC)cc1 | 10% | 0% | -89* | -3% | -12% | x
CCc1ccc(/C=C/C(=O)c2ccc(N3CCOCC3)cc2)cc1 | -4%[15.4 µM] | -13% | -92* | -3% | -15% | 1%
Cc1ccc(N(CC(=O)Nc2cccc(Cl)c2)S(=O)(=O)c2cccs2)cc1 | x | 8% | x | 2% | x | x
Cc1cc(NC(=O)CSc2ccc3nnc(-c4ccccn4)n3n2)no1 | 6.3µM* | 1% | x | 11% | 6% | 4%
C[C@@H]1CC[C@@]2(OC1)O[C@H]1C[C@H]3[C@@H]4CC[C@H]5C[C@@H](O)CC[C@]5(C)[C@H]4CC(=O)[C@]3(C)[C@H]1[C@@H]2C | x | x | -8 | x | x | x
C[C@H](NC(=O)OC(C)(C)C)c1nnc(SCC(=O)Nc2cccc(Cl)c2)o1 | 7% | -2% | 1 | 1% | -16% | x
COc1ccccc1N1CCN(c2ncnc3c2cnn3-c2cc(Cl)ccc2C)CC1 | x | u | u | 4% | x | x
O=C(Cn1cccc1C(=O)c1ccccc1)NCCCc1ccccc1 | u | 0% | 33 | 1% | -7% | x
CCOC(=O)CSC1=NC(=O)/C(=C\c2ccc(Cl)cc2)S1 | 17% | -42% | -16 | -1% | 32µM* | -2%
CCOc1cc(/C=C(\C#N)C(=O)Nc2cccc(C(=O)O)c2)ccc1OCc1ccccc1Cl | -21% | -2% | -10 | -1% | u | x
CCCNC(=O)c1nnsc1S(=O)c1ccc(Cl)cc1 (stereo not drawn) | 14%[15.4 µM] | u | -71* | 1% | u | -3%
O=Nc1ccc(NOC(=O)c2ccc(Br)cc2)cc1 | x | -1% | x | -2% | x | -1%
Cc1ccc(C2=NC3(CCCC3)NC2=S)cc1 | 30%[15.4 µM] | -37% | -22 | 0% | -5% | 1%
COC(=O)c1ccc(-c2ccc(C(c3c(C)[nH][nH]c3=O)c3c(C)[nH][nH]c3=O)o2)cc1 | -48% | -6% | -87* | -1% | -5% | 6%
Cn1c(=S)[nH]c2c(c1=O)C(C)(C)Cc1ccccc1-2 | 92%[15.4 µM] | 6% | 29 | 16µM* | -2% | -1%
